# Source: PubChem BioAssay
# HCV NS3h FP: blocks HCV NS3 helicase binding to DNA | inhibition, % at 100 µM | 16,000 tested, 1.6% active | NS3h Cy5-dT15 DNA binding, fluorescence polarization | AID 687043;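 active = inhibition above the average over every tested compound plus 3 SD, cut at about 40% in these data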
# Cy5 interf NS3h: Cy5 fluorescence interference, HCV helicase counter-screen | fluorescence interference ratio at 100 µM | Cy5-dT15 DNA with NS3h; actives lie on both sides; signal over control mean, under 1 quenches | AID 720488 | 16,000 tested, 6% active;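 active = compound fluorescence over control fluorescence at most 0.8, a quencher, or at least a set upper limit, an enhancer; inactive = ratio between 0.8 and the set upper limit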
# Numbers without * were called inactive. Most compounds without a hit are left out; they make up all but 6.9% or so of the library.
SMILES,HCV NS3h FP,Cy5 interf NS3h
CN(C)/C=C\C=C\C(=O)C1C2CC3CC(C2)CC1C3 (configuration not stated),9,0.94
NC(=O)c1ccc(Sc2nc3ccccc3s2)c([N+](=O)[O-])c1,6,1
COc1ccc(N(CC(=O)Nc2ccccc2Br)S(C)(=O)=O)cc1,18,1.3*
O=[N+]([O-])c1cccc(S(=O)(=O)Nc2ccc(O)c(Cl)c2)c1,5,0.83
COc1cc(/C=C2\C(=O)NN(c3ccccc3)C2=O)ccc1OCC(=O)O,11,1.1
O=C1c2cccc3cccc(c23)C(=O)N1/N=C\c1ccc(Br)cc1,-53,0.86
Nc1ccc(Cl)c(C(=O)Nc2ccccc2C(=O)O)c1,10,1
O=C(NCC1CCCO1)c1cc2n(n1)C(C(F)(F)F)CC(c1cccs1)N2 (configuration not stated),4,1
COC(=O)CN(c1ccccc1)S(=O)(=O)c1ccccc1[N+](=O)[O-],9,0.92
O=C(N/N=C\c1ccc(O)c([N+](=O)[O-])c1)/C(=C\c1ccc2c(c1)OCO2)NC(=O)c1ccccc1,5,1
CCC1CCc2c(sc(NC(=O)CCC(=O)O)c2C#N)C1 (configuration not stated),5,1.1
CCOc1cccc(-c2nc3cc(C)ccc3o2)c1,0,1.1
O=C(CSc1nc2ccccc2s1)c1ccc2ccccc2c1,12,0.74*
OC(COc1ccccc1Cl)Cn1c2ccccc2c2ccccc21 (configuration not stated),12,0.95
COc1ccc(OC)c(NC(=O)c2ccc(C)c(C)c2)c1,-10,1
CCCC(=O)NS(=O)(=O)c1ccc(NS(C)(=O)=O)cc1,4,1.1
Cc1ccc(-c2ccc(/C=C3\SC(=S)NC3=O)o2)c([N+](=O)[O-])c1,20,0.89
CCN(CC)c1ccc(C(=O)Nc2nccs2)cc1,13,0.98
O=[N+]([O-])c1cccc2c1=C1C(Cl)=CC=C1C=2,1,0.54*
CC(NC(=O)c1ccc(Br)cc1)c1ccccc1 (configuration not stated),12,0.79*
CN1C(=O)C(=Cc2ccccc2OCc2ccc([N+](=O)[O-])cc2)C(=O)N(C)C1=O,33,0.58*
O=C1N/C(=C/c2ccccc2)C(O)=C1C=NCc1ccccc1,14,0.98
O=c1c2c(nc3cc(-c4cccc(Cl)c4)[nH]n13)CCS2,-51,0.72*
Cc1cc(-c2ccccc2)nc2cc(C(=O)Nc3ccc(Cl)cc3)nn12,6,0.93
Nc1ccc(C(=O)Nc2cccc3ccccc23)cc1,14,1.1
SMILES,HCV NS3h FP,Cy5 interf NS3h
O=c1/c(=C/c2ccc(-c3ccccc3Cl)o2)sc2nc3ccccc3n12,7,1
CCOC(=O)Nc1cc([N+](=O)[O-])ccc1Cl,19,0.98
C=CCOc1ccc(C=C2C(=O)NC(=O)NC2=O)cc1OC,38,1
Cc1nnc(Nc2ccc3c(c2)ncn3C)c2ccccc12,12,1.2*
CCOc1ccc(C=C2C(=O)NC(=O)NC2=O)cc1OCC,18,1.1
CCN(CC)CCN1C(=O)C(O)=C(C(=O)/C=C/c2ccccc2)C1c1ccc(OC)cc1 (configuration not stated),26,1.2*
Cc1ccccc1NC(=O)C(=O)NCCc1ccccc1,1,1.1
COc1ccccc1C(=O)Nc1ccc(-c2cc3ccccc3oc2=O)cc1,-30,0.76*
COc1ccc(OC)c(NC(=O)/C(=C/c2ccccc2)c2ccccc2)c1,4,0.61*
CCOc1ccc(CN2CCN(S(C)(=O)=O)CC2)cc1,-1,0.71*
O=C(Nc1nc2ccccc2n1Cc1ccc(Cl)cc1)c1ccccc1,23,0.74*
CCOc1ccc(NC(=O)CSc2nc3ccccc3[nH]2)cc1,2,0.92
O=S(=O)(Oc1cccc2ccccc12)c1cc(Cl)ccc1Cl,12,1
CN(C)c1ccc(/C=N\N2C(=O)/C(=C/c3ccc(N(C)C)cc3)SC2=S)cc1,-5,0.97
COc1ccccc1N1C(=O)C(=Cc2cccn2C)C(=O)NC1=S,44*,0.68*
O=[N+]([O-])c1ccc(-c2noc(CCc3ccccc3)n2)cc1,15,1
CC(=O)Nc1ccc(NC(=O)CCC(=O)O)cc1,-1,0.63*
COc1cccc(N2C(=O)CSC2=S)c1,10,0.96
CC(=O)N(/C=C1\Sc2ccccc2C1=O)c1ccc(C)cc1,8,1.1
COc1ccc(OC)c(NC(=O)CN(c2cccc([N+](=O)[O-])c2)S(=O)(=O)c2ccccc2)c1,20,0.67*
CC(C)(C)CC(C)(C)N=C1NS(=O)(=O)c2cc([N+](=O)[O-])ccc21,3,0.61*
O=S(=O)(c1cc(Cl)cc(Cl)c1O)c1cc(Cl)cc(Cl)c1O,25,0.5*
CCOC(=O)C1CCN(CN2C(=O)C(=O)c3cc(Br)ccc32)CC1,3,1
CCN(CC)CCNc1ccc(Nc2ccnc3cc4ccccc4cc23)cc1,7,0.58*
COc1ccc(-c2cc(=O)n3[nH]c(-c4ccc(C)cc4)c(C)c3n2)cc1,2,1.1
SMILES,HCV NS3h FP,Cy5 interf NS3h
O=C1/C(=C/c2ccc(F)cc2)SC(=S)N1C1CCS(=O)(=O)C1 (configuration not stated),11,1
COc1ccc(NC(=O)CN(c2cccc([N+](=O)[O-])c2)S(=O)(=O)c2ccccc2)cc1,-2,1
Cc1ccc2oc(-c3cccc(NC(=O)c4ccc(-c5ccc([N+](=O)[O-])cc5C)o4)c3C)nc2c1,6,1.1
COCCCNC(=O)/C(=C\c1ccc(-c2ccc(Cl)cc2)o1)NC(=O)c1ccc(C)cc1,25,0.86
CCC(C)NC(=O)COc1ccc2ccccc2c1 (configuration not stated),4,1.1
COc1ccc(OC)c(Cn2c(O)c(C=C3C=CC=N3)c(=O)[nH]c2=O)c1,17,0.88
COc1ccc(C2CC(C(F)(F)F)n3ncc(C(=O)Nc4cc(Cl)ccc4O)c3N2)cc1OC (configuration not stated),6,0.99
COc1ccccc1N1C(=O)NC(=O)/C(=C\c2ccc(Br)cc2)C1=O,19,0.92
COc1ccc(N(CC(=O)Nc2ccc(C)cc2C)S(=O)(=O)c2ccc(C)cc2)cc1,13,0.98
Clc1cccc(Nc2nc3c(s2)CCCC3)c1,16,0.76*
Cc1ccc(C(=O)NC(NC(=S)Nc2cccc3ccccc23)C(Cl)(Cl)Cl)cc1 (configuration not stated),5,0.71*
C=CCOC(=O)C1=C(C)NC(C)=C(C(=O)OCC=C)C1c1ccc(OC)c(OC)c1,27,0.8*
CCOC(=O)Nc1n[nH]c(NC(=O)OCC)c1[N+](=O)[O-],12,0.66*
O=C(Nc1ccc(F)c([N+](=O)[O-])c1)c1ccc2c(c1)OCCO2,22,0.87
CCOc1ccc(S(=O)(=O)N(CC(=O)Nc2ccc(C)cc2C)c2ccc(C)cc2)cc1,7,0.94
C=CCN1C(=O)/C(=C/c2ccc(N(C)C)cc2)C(=O)NC1=S,34,1.2*
C=CCNC(=O)CN(c1cccc(Br)c1)S(=O)(=O)c1ccccc1,24,0.94
Nc1nnc(-c2ccc(C(=O)O)cc2)s1,1,1.1
